Drawing on ChEMBL document CHEMBL3988442, “University of Dundee, Small-Polar-MMV Screening Library” (2021), this text covers Percent Effect for 11 compounds.

For some of these results: Potency and affinity values are given separately.

What all share (design): scale not given: direction of the effect not stated beside the values
For assay [1], the target named is Protein translocase subunit SecA (Escherichia coli (strain K12)) (UniProt P10408). As to the kind of experiment: Assay to Identify E. coli SecA ATPase Inhibitors. In kind it is functional. The settings on record: 30 µM.
Chain of Protein translocase subunit SecA (Escherichia coli (strain K12)) (P10408 whole entry): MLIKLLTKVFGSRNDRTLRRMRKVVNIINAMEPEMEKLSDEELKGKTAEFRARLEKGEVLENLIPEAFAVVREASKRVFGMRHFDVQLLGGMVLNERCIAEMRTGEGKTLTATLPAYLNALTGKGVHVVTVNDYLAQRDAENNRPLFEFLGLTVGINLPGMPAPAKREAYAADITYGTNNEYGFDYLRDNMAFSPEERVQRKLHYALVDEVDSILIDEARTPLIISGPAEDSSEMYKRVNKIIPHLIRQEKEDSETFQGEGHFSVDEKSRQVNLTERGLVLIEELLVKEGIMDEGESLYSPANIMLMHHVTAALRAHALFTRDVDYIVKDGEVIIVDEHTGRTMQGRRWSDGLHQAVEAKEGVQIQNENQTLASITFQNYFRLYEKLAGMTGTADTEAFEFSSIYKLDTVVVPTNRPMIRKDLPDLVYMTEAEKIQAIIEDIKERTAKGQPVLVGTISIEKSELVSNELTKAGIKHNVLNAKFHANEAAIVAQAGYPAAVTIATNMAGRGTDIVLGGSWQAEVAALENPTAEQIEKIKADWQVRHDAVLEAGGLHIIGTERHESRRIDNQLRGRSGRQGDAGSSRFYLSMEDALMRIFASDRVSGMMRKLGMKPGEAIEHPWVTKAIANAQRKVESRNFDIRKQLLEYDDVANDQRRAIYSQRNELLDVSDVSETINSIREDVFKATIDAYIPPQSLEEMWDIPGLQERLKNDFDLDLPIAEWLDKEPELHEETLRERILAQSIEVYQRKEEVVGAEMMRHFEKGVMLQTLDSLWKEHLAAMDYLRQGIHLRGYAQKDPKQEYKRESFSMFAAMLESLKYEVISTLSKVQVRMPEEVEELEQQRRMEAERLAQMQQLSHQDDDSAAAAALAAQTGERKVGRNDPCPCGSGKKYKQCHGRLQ
Assay [2] deals with T1, Ubiquitin-activating enzyme e1, putative (Leishmania donovani (strain BPK282A1)) (UniProt E9BSI1).
T1 sequence (whole entry): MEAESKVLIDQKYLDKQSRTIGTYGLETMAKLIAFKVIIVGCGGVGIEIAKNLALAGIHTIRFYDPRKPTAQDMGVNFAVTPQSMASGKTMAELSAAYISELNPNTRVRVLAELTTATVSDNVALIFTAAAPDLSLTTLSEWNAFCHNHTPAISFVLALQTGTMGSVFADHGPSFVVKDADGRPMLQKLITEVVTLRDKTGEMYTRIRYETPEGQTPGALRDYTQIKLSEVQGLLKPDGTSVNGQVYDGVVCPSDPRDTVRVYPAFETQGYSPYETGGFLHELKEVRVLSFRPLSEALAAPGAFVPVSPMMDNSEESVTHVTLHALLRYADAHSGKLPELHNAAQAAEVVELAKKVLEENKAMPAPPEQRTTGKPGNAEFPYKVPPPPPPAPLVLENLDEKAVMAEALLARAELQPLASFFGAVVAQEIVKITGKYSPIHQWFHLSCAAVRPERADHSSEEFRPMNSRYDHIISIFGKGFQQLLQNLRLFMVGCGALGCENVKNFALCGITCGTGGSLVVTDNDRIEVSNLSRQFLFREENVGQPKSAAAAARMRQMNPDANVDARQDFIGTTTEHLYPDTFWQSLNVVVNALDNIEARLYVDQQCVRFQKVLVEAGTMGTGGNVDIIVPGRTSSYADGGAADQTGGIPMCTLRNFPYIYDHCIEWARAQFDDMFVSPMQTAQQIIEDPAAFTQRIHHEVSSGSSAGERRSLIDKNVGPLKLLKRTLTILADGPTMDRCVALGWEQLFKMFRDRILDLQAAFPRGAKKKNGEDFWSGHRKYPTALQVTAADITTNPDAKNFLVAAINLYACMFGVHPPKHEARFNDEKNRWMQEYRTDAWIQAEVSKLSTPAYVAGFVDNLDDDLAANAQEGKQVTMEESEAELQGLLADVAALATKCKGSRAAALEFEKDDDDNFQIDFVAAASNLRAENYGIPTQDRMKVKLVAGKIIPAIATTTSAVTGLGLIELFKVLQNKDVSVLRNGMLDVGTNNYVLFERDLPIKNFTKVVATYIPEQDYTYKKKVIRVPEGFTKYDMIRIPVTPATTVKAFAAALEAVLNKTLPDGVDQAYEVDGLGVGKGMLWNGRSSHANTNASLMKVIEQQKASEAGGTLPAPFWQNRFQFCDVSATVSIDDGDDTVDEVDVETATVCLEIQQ
As to the kind of experiment: Leishmania donovani Ubiquitin Activating Enzyme (LdE1). In kind it is functional. The settings on record: 30 µM.

Assay [3] deals with AMP-activated protein kinase, AMPK (Homo sapiens) (UniProt P54646+O43741+P54619+Q9UGJ0+Q9Y478+Q13131+Q9UGI9). As to the kind of experiment: AMP-dependent Kinase enzyme assay. An in vitro enzyme assay that detects ADP turnover that is directly proportional to AMPK activity. This uses naive AMPK that is activated during the assay with MK-8722. In kind it is functional. The settings on record: 30 µM.

Assay [4] has as its target Sialic acid-binding Ig-like lectin 9 (Homo sapiens) (UniProt Q9Y336). Briefly: Hs-Siglec9 ALPHAscreen SOP 20170721. Conditions: 10 µM.
Assay [5] deals with Trypanosoma cruzi. As to the kind of experiment: Trypanosoma cruzi phosphomannomutase and mannose-1-phosphate guanylyltransferase assay. In kind it is functional. Conditions: 10 µM.
Assay [6] deals with T2, Arginase-2, mitochondrial (Homo sapiens) (UniProt P78540).
T2 sequence (whole entry): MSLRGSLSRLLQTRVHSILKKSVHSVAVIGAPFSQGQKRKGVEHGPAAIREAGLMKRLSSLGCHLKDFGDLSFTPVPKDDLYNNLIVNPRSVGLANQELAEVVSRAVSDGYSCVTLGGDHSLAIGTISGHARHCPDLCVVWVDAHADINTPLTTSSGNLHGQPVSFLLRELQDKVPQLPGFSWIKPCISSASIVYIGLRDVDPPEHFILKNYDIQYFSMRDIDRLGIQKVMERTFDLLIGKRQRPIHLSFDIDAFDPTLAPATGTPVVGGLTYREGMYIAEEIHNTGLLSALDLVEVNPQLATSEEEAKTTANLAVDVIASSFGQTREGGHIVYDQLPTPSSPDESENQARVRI
Briefly: in vitro enzyme assay to detect the production of urea directly proportional to the activity of Arginase II. Further: in the data most compounds retested in dose-response had high values. It counts as functional. Conditions: 33.3 µM.

Assay [7] addresses T3, Proteasome subunit beta (Trypanosoma cruzi) (UniProt O96673).
T3 sequence (whole entry): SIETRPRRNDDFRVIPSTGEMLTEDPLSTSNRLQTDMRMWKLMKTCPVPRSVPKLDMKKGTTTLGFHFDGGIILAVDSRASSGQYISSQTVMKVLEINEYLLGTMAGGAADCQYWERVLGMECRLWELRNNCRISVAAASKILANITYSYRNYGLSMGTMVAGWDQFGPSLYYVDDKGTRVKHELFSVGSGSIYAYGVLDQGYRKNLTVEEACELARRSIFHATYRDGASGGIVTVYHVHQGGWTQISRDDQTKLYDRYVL
Briefly: Trypanosoma cruzi proteasome chymotrypsin-like activity (TcProtChymo) assay. Further: in the data most compounds retested in dose-response had high values. It counts as functional. The settings on record: 9.37 µM.

The species named for assay [8] is Homo sapiens. As to the kind of experiment: To identify inhibition of the IFN signalling (Jak-Stat) pathway via expression of an eGFP reporter gene under the control of an IFN-stimulated response element (ISRE) containing MxA promoter. It counts as functional. The settings on record: 30 µM.
Assay [9] has as its target T4, Tyrosyl-tRNA synthetase, putative (Trypanosoma cruzi (strain CL Brener)) (UniProt Q4DSP6).
T4 sequence (whole entry): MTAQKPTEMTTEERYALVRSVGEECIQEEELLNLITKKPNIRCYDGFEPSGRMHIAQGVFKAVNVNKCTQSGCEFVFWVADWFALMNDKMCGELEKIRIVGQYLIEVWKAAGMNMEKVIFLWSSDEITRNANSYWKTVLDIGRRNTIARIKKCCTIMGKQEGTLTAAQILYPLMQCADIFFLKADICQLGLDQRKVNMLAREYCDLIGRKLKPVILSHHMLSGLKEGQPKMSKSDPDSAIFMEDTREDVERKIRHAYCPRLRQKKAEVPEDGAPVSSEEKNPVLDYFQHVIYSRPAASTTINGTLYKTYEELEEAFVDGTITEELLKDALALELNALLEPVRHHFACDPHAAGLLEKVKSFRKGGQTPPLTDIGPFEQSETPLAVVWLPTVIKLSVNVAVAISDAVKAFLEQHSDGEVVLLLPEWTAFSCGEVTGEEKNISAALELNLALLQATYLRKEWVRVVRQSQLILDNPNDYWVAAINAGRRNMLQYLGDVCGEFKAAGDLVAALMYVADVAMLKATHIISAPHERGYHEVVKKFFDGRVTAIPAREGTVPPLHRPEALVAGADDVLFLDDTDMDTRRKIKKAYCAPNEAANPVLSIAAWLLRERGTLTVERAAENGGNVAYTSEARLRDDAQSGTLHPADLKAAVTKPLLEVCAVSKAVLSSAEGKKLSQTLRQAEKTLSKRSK
Briefly: Trypanosoma cruzi tyrosyl tRNA synthetase (TcYRS) _High Tyrosine SOP. Further: in the data most compounds retested in dose-response had high values. It counts as functional. Conditions: 30 µM.

The target in assay [10] is T4, Tyrosyl-tRNA synthetase, putative (Trypanosoma cruzi (strain CL Brener)). Briefly: Trypanosoma cruzi tyrosyl tRNA synthetase (TcYRS) SOP. It counts as functional. Conditions: 30 µM.
For assay [11], the target named is Chromo domain-containing protein 1 (Saccharomyces cerevisiae (strain ATCC 204508 / S288c) (Baker's yeast)) (UniProt P32657). As to the kind of experiment: ScCHD-1 Enzyme Inhibition Assay. Further: in the data most compounds retested in dose-response had high values. The settings on record: 30 µM. In kind it is functional.
Chain of Chromo domain-containing protein 1 (Saccharomyces cerevisiae (strain ATCC 204508 / S288c) (Baker's yeast)) (P32657 whole entry, the tested form may be a part): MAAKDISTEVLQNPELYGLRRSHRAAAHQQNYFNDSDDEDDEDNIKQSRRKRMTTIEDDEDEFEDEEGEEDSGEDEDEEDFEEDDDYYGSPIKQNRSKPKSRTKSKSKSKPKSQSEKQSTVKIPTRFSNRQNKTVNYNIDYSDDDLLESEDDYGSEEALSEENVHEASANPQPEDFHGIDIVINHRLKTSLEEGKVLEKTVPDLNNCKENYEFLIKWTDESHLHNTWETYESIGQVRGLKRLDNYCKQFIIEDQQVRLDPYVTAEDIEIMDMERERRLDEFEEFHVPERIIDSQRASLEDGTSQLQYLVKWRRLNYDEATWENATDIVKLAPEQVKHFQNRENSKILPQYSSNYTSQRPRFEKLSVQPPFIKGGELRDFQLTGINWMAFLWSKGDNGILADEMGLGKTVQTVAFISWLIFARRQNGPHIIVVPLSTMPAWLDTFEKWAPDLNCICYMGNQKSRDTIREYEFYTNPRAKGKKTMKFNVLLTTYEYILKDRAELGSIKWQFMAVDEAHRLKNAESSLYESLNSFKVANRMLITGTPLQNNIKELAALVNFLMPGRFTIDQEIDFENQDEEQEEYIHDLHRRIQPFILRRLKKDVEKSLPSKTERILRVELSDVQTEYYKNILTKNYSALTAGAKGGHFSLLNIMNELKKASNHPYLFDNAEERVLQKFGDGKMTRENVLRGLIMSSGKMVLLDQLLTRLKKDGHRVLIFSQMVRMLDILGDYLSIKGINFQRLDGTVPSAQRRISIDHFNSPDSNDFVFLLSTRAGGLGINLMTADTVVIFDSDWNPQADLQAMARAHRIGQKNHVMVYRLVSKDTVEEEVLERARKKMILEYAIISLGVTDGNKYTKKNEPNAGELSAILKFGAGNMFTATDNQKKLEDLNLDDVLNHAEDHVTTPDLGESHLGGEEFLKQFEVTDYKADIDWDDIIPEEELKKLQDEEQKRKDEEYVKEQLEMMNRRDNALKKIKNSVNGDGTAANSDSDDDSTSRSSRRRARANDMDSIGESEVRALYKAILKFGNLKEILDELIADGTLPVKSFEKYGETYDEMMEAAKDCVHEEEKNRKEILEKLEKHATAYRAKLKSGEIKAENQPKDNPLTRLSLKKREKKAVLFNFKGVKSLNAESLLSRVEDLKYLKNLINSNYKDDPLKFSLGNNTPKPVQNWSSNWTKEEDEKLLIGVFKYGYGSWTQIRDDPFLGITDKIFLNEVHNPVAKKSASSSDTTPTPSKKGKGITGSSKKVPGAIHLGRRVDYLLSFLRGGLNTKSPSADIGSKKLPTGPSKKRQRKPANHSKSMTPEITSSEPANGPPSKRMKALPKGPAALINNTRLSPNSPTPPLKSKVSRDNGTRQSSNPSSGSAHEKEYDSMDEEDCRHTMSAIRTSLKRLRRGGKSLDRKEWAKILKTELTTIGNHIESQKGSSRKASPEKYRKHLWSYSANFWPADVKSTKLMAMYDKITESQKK

Chain of Sialic acid-binding Ig-like lectin 9 (Homo sapiens) (Q9Y336 whole entry): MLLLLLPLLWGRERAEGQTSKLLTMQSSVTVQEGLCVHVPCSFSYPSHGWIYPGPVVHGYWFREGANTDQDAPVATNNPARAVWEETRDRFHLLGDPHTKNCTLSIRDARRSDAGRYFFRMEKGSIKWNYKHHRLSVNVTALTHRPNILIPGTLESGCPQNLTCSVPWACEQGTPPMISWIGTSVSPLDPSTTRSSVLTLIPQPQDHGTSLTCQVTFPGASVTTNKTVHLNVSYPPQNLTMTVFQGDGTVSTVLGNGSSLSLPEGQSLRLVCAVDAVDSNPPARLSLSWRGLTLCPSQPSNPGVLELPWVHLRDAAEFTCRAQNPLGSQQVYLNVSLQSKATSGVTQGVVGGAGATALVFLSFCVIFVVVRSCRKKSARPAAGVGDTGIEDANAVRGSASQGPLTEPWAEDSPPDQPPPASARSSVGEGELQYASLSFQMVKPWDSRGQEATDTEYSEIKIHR

For `CC(C)c1nc(C2CCCN2CCCc2nc3ccccc3o2)no1` (stereo unspecified), the Percent Effect in assay [1] is -2.74%; in assay [2], -8.11%; in assay [3], -9.61%; in assay [4], 9.51%; in assay [5] it was 1.42%; in [6], -6.81%. Also, the Percent Effect in assay [7] was -1.62%; in assay [8], 5.36%; in [9] it was 2.46%; in [10], -6.17%; in [11] it was 0.486%.
As for `CCOc1ccccc1C(CC(=O)Nc1nc(C)cs1)NC(C)=O` (stereo unspecified), the Percent Effect in assay [1] is -1.09%; in assay [2] it was 5.26%; in assay [3], -0.999%; in assay [4], 0.981%; in assay [5] it was -2.63%; in [6] it was 4.21%. Further, the Percent Effect in [7] was 6.85%; in assay [8], 10.1%; in [9], 3.43%; in [10], 9.76%; in assay [11], -5.47%.
On to `NC(=O)C1CCCN(C(=O)c2cnc3c(cnn3C3CCCC3)c2)C1` (stereo unspecified), for which the Percent Effect in assay [1] was -8.82%; in assay [2] it was 15.2%; in assay [3], -8.15%; in assay [4], 18.9%; in assay [5] it was 12.8%; in [6] it was -3.04%. Also, the Percent Effect in assay [7] was 3.19%; in assay [8], 19.3%; in [9], 6.4%; in assay [10], 24.1%; in [11], -11.1%.
Regarding `COc1ccc(NC(=O)CCC2CCCN(Cc3ncon3)C2)cc1Cl` (stereo unspecified), the Percent Effect in assay [1] is -3.35%; in [2] it was 10.7%; in [3] it was -3.08%; in assay [4], 17.1%; in assay [5], 2.82%; in assay [6] it was 7.81%. The Percent Effect in assay [7] was 24.8%; in assay [8], -6.37%; in assay [9], 8.2%; in assay [10], 18.5%; in assay [11], 92.7%.
Regarding `CN(C)CCN(C)C(=O)c1cnc2c(c1)nc(-c1ccccc1Cl)n2C`, the Percent Effect in assay [1] was -6.72%; in assay [2], 5.41%; in [3], -0.741%; in [4], -1.85%; in assay [5], -0.88%; in [6], 2.23%. The Percent Effect in assay [7] was -1.29%; in assay [8] it was 8.57%; in [9] it was 9.68%; in assay [10] it was 13.6%; in [11], -3.61%.
`Cc1nn(C)c(Cl)c1C1CCCN1C(=O)c1nccnc1N` (stereo unspecified): the Percent Effect is -2.73% in assay [1]; 16.2% in assay [2]; -10.8% in assay [3]; -6.66% in assay [4]; -3.3% in assay [5]; 0.802% in assay [6]. Further, the Percent Effect was 12.4% in [7]; 1.8% in [8]; 7.39% in assay [9]; 18.5% in assay [10]; -6.71% in assay [11].
Consider `O=C(CC1CCCCC1)N1CCN(C(=O)NCc2ccccn2)CC1`, for which the Percent Effect in assay [1] was -3.1%; in [2], 10.4%; in assay [3], 1.16%; in [4], -0.668%; in [5], 1.86%; in assay [6], 1.05%. The Percent Effect in assay [7] was 6.39%; in assay [8] it was -4.56%; in assay [9], 4.76%; in assay [10] it was -16.5%; in assay [11], -15%.
Take `Cn1c(C(F)(F)F)nn(CCNC(=O)c2cnc3ccccc3n2)c1=O`: the Percent Effect was -2.81% in assay [1]; 13.7% in assay [2]; 4.14% in [3]; 14.5% in [4]; 3.33% in assay [5]; 0.909% in assay [6]. Also, the Percent Effect is -1.95% in assay [7]; -0.549% in assay [8]; 3.23% in assay [9]; 12.5% in assay [10]; -3.18% in [11].
Take `CC(CNCc1ccncc1)Oc1ccccn1` (stereo unspecified): the Percent Effect in assay [1] was -0.77%; in assay [2], 9.33%; in [3], -1.66%; in [4], 5.01%; in assay [5], 0%; in [6] it was -15.3%. Also, the Percent Effect in assay [7] is 13.9%; in assay [8] it was 2.27%; in assay [9] it was 4.23%; in [10], 7.69%; in [11], -10.8%.
For the compound `O=C(Cc1ccc2c(c1)CCO2)N1CCN(c2cnccn2)CC1`, the Percent Effect in assay [1] was -4.64%; in [2], -7.89%; in assay [3] it was 2.2%; in [4] it was -0.444%; in assay [5] it was 9.59%; in assay [6], -1.53%. Also, the Percent Effect was 0.167% in assay [7]; 5.16% in [8]; 3.43% in assay [9]; 7.32% in [10]; -12.2% in assay [11].
As for `CCc1cnc(N2CCC(=O)N(CC3CC3)C(C(C)C)C2)nc1` (stereo unspecified), the Percent Effect is 3.49% in assay [1]; 13.5% in assay [2]; -2.35% in assay [3]; 11.8% in assay [4]; -0.965% in assay [5]; 4.29% in [6]. The Percent Effect in [7] was 8.62%; in assay [8] it was 29.3%; in [9] it was 3.7%; in [10] it was 12.2%; in assay [11], -1.36%.
